# Like-named read-outs stand apart in the source and are kept apart here.
# Assays:
# Design in all cases: species or system human, MV4-11 + K-562 + COLO205 + SK-N-BE2 + OVCAR-8
# CDK16 = conditions: read-out: apparent Kd; compound concentrations: 100 nM and 1000 nM (sheet 'Samples'), CATDS: 6.29330119004379E-3; n = 1
# CDK17 = conditions: read-out: apparent Kd; compound concentrations: 100 nM and 1000 nM (sheet 'Samples'), CATDS: 6.8555901877920197E-3; n = 1
# LATS1 = conditions: read-out: apparent Kd, compound concentrations: 100 nM and 1000 nM (sheet 'Samples'), n = 1
# MAPK9 = conditions: read-out: apparent Kd, compound concentrations: 100 nM and 1000 nM (sheet 'Samples'), n = 1
# MARK3 = conditions: read-out: apparent Kd, compound concentrations: 100 nM and 1000 nM (sheet 'Samples'), n = 1
# MARK4 = conditions: read-out: apparent Kd, compound concentrations: 100 nM and 1000 nM (sheet 'Samples'), n = 1
# PLK4 = conditions: read-out: apparent Kd, compound concentrations: 100 nM and 1000 nM (sheet 'Samples'), n = 1
# PRKAG1 = conditions: read-out: apparent Kd, compound concentrations: 100 nM and 1000 nM (sheet 'Samples'), n = 1
# PTK2B = conditions: read-out: apparent Kd, compound concentrations: 100 nM and 1000 nM (sheet 'Samples'), n = 1
# PTK2 = conditions: read-out: apparent Kd, compound concentrations: 100 nM and 1000 nM (sheet 'Samples'), n = 1
# RIOK2 = conditions: read-out: apparent Kd; compound concentrations: 100 nM and 1000 nM (sheet 'Samples'), CATDS: 6.5501119131463198E-3; n = 1
# RPS6KA6 = conditions: read-out: apparent Kd, compound concentrations: 100 nM and 1000 nM (sheet 'Samples'), n = 1
# SIK2 = conditions: read-out: apparent Kd, compound concentrations: 100 nM and 1000 nM (sheet 'Samples'), n = 1
# STK4 = conditions: read-out: apparent Kd; compound concentrations: 100 nM and 1000 nM (sheet 'Samples'), CATDS: 6.7227641521754398E-3; n = 1
# CDK7 = conditions: read-out: apparent Kd, compound concentrations: 100 nM and 1000 nM (sheet 'Samples'), n = 1
# PKN1 = conditions: read-out: apparent Kd, compound concentrations: 100 nM and 1000 nM (sheet 'Samples'), n = 1
# PKN3 = conditions: read-out: apparent Kd, compound concentrations: 100 nM and 1000 nM (sheet 'Samples'), n = 1
# PRKCD = conditions: read-out: apparent Kd; compound concentrations: 100 nM and 1000 nM (sheet 'Samples'), CATDS: 8.2492592697018703E-3; n = 1
# PRKD3 = conditions: read-out: apparent Kd, compound concentrations: 100 nM and 1000 nM (sheet 'Samples'), n = 1
compound,measurement,setting,value
COc1ccc(Nc2ncc(C#N)c(Nc3ccccc3C(N)=O)n2)cc1N1CCN(C)CC1.Cl [GSK1558669A],potency estimated from few doses,CDK16,1270 nM
same,potency estimated from few doses,CDK17,789 nM
same,potency estimated from few doses,LATS1; CATDS: 9.7361630406248897E-3,205 nM
same,potency estimated from few doses,MAPK9; CATDS: 7.8754696697006001E-3,427 nM
same,potency estimated from few doses,MARK3; CATDS: 1.02819135302623E-2,174 nM
same,potency estimated from few doses,MARK4; CATDS: 1.5249165601859399E-2,64.4 nM
same,potency estimated from few doses,PLK4; CATDS: 7.9359519159901901E-3,415 nM
same,potency estimated from few doses,PRKAG1; CATDS: 1.48267658268137E-2,68.5 nM
same,potency estimated from few doses,PTK2B; CATDS: 1.3529380969040701E-2,84.5 nM
same,potency estimated from few doses,PTK2; CATDS: 4.75918589440152E-2,9.26 nM
same,potency estimated from few doses,RIOK2,1000 nM
same,potency estimated from few doses,RPS6KA6; CATDS: 2.0856200348519E-2,34.3 nM
same,potency estimated from few doses,SIK2; CATDS: 3.5509703257123403E-2,14.1 nM
same,potency estimated from few doses,STK4,872 nM
CN(c1ccc(NC(=O)Nc2cccc(Cl)c2)cc1)c1ccnc(N)n1.Cl [GW830707A],potency estimated from few doses,CDK7; CATDS: 2.70910980037193E-2,25.3 nM
same,potency estimated from few doses,PKN1; CATDS: 1.22442733693101E-2,482 nM
same,potency estimated from few doses,PKN3; CATDS: 1.09744327233877E-2,1140 nM
same,potency estimated from few doses,PRKAG1; CATDS: 2.2358938635015799E-2,39.4 nM
same,potency estimated from few doses,PTK2B; CATDS: 2.3206005567305101E-2,35.9 nM
same,potency estimated from few doses,PTK2; CATDS: 2.6556868558213102E-2,26.4 nM
same,potency estimated from few doses,RPS6KA6; CATDS: 2.8909241119288599E-2,22.1 nM
same,potency estimated from few doses,SIK2; CATDS: 1.7275561883006999E-2,84.5 nM
Clc1cc(Cl)cc(Nc2ccnc(Nc3cc(Cl)cc(Cl)c3)n2)c1 [GSK175726A],potency estimated from few doses,CDK7; CATDS: 1.9330129421886999E-2,142 nM
same,potency estimated from few doses,LATS1; CATDS: 8.3705854443938306E-3,1830 nM
same,potency estimated from few doses,MARK4; CATDS: 9.0821419541050104E-3,1200 nM
same,potency estimated from few doses,PKN1; CATDS: 8.1278223120285105E-3,2200 nM
same,potency estimated from few doses,PKN3; CATDS: 9.6016767734474606E-3,940 nM
same,potency estimated from few doses,PLK4; CATDS: 9.9833619636259807E-3,805 nM
same,potency estimated from few doses,PRKAG1; CATDS: 2.2079366714636301E-2,110 nM
same,potency estimated from few doses,PTK2B; CATDS: 1.7764778222698001E-2,168 nM
same,potency estimated from few doses,PTK2; CATDS: 2.2055583015587899E-2,111 nM
same,potency estimated from few doses,RPS6KA6; CATDS: 2.32464475712073E-2,101 nM
same,potency estimated from few doses,SIK2; CATDS: 1.3915634821930201E-2,291 nM
CCOC(=O)N1CCC(n2cnc(-c3ccc(F)cc3)c2-c2ccnc(N)n2)CC1 [SB-219952],potency estimated from few doses,CDK7; CATDS: 2.08118175664989E-2,201 nM
same,potency estimated from few doses,LATS1; CATDS: 8.0711896225058692E-3,1650 nM
same,potency estimated from few doses,MAPK9; CATDS: 3.1045225372311899E-2,107 nM
same,potency estimated from few doses,MARK3; CATDS: 8.6555083221940901E-3,1300 nM
same,potency estimated from few doses,PKN1; CATDS: 1.0348059231995501E-2,795 nM
same,potency estimated from few doses,PKN3; CATDS: 9.8185291638943593E-3,909 nM
same,potency estimated from few doses,PLK4; CATDS: 1.18225591983295E-2,582 nM
same,potency estimated from few doses,PRKAG1; CATDS: 1.03550294618252E-2,794 nM
same,potency estimated from few doses,PRKCD,1530 nM
same,potency estimated from few doses,PRKD3; CATDS: 8.3087862400952096E-3,1490 nM
same,potency estimated from few doses,PTK2B; CATDS: 1.55357941259002E-2,336 nM
same,potency estimated from few doses,PTK2; CATDS: 1.3544498558995E-2,438 nM
same,potency estimated from few doses,RPS6KA6; CATDS: 1.4323736759091399E-2,392 nM
same,potency estimated from few doses,SIK2; CATDS: 1.0490419954407099E-2,769 nM
Cl.Nc1c(C(=O)c2cccc(C#CCN3CCCCC3)c2)cnn1-c1ccc(F)cc1 [RO1154461-001],potency estimated from few doses,CDK7; CATDS: 4.6552483673456102E-2,74.1 nM
same,potency estimated from few doses,LATS1; CATDS: 1.0207334677420601E-2,1780 nM
same,potency estimated from few doses,MARK3; CATDS: 9.8950713499473906E-3,2030 nM
same,potency estimated from few doses,MARK4; CATDS: 1.0984902394488599E-2,1350 nM
same,potency estimated from few doses,PKN1; CATDS: 1.0439948324783401E-2,1630 nM
same,potency estimated from few doses,PKN3; CATDS: 1.05012639622415E-2,1590 nM
same,potency estimated from few doses,PLK4; CATDS: 1.52727578092353E-2,534 nM
same,potency estimated from few doses,PRKAG1; CATDS: 3.6022361277962302E-2,108 nM
same,potency estimated from few doses,PRKD3; CATDS: 9.8039284052072601E-3,2110 nM
same,potency estimated from few doses,PTK2B; CATDS: 4.70772148713983E-2,72.9 nM
same,potency estimated from few doses,PTK2; CATDS: 1.89593095974224E-2,333 nM
same,potency estimated from few doses,RPS6KA6; CATDS: 1.98632860807328E-2,303 nM
same,potency estimated from few doses,SIK2; CATDS: 1.66377583432985E-2,439 nM

# Reference: publication PMC11062922 (Nature Chemical Biology, 2023)
